The test can be described thus: inhibitors of VEEV TC-83 cytopathic effect, confirmation, Vero cells (AID 588727). As to conditions: VEEV TC-83 cytopathic effect inhibition, at 20 µM. On the technique in general: Damage to the host cells serves as the signal in cytopathic effect assays.
Where [1] appears, read: stronger effect = higher value unless noted.
The mark [2] stands for this setting: measured here: 10K pilot screen inhibition, stronger effect = higher value.

From PubChem BioAssay AID588727 (Southern Research Specialized Biocontainment Screening …, 2011) come the findings set out here.

For orientation: inhibition means how much of the control response was suppressed.

Hit rate of the full screen: of about 350,000 compounds, about 450 (0.13%) were called active. The rule behind the calls is not given here. A selection follows. Measured potencies and affinities stand elsewhere. Where a SMILES comes first, the peptide text is derived from it. The star is where a group is joined. CH2Cl = ClC*

For the molecule `CCOC(=O)N1CCN(C(=O)CCNS(=O)(=O)c2ccccc2)CC1`, the inhibition under setting [1] was 1.37% (inactive). Turning to `CCOC(=O)c1[nH]c(COC(=O)c2ccccc2NC(=O)c2ccco2)c(C(=O)OCC)c1C`, the inhibition was 1.08% (inactive) (stronger effect = higher value) and 3.34% under setting [2]. For `CCCCN(C(=O)CSc1nc(CCC)cc(=O)[nH]1)c1c(N)n(Cc2ccccc2)c(=O)[nH]c1=O`, the inhibition under setting [1] was 0.91% (inactive).

With `O=c1oc(C2(O)CCCCC2)cc2ccccc12`, the inhibition under setting [1] was 0.11% (inactive).

For the molecule `O=c1oc(C2(O)CCCCC2)cc2ccc(Br)cc12`, the inhibition is 0.16% (inactive) (stronger effect = higher value) and 1.56% under setting [2].

In the case of `COc1ccc(OC)c(NC(=O)c2ccc3c(c2)OCO3)c1`, the inhibition result under setting [1] was “inactive”. Still for that read-out and setting: the figure for `CCCc1nc2c(s1)CCc1onc(-c3cccc([N+](=O)[O-])c3)c1-2` is 0.11% (inactive). With `CN1CCN(c2ccc(NC(=O)c3ccc(-c4ccc(Cl)cc4)o3)cc2)CC1`, under setting [1], the inhibition was 10.7% (inactive). For `CN1CCN(c2ccc(NC(=O)c3ccc(-c4ccc(Br)cc4)o3)cc2)CC1`, the inhibition under setting [1] was 9.39% (inactive). In the case of `O=C(CN(C(=O)c1csnn1)c1cccc(C(F)(F)F)c1)NCCc1ccccc1`, the inhibition entry under setting [1] was “inactive”.

As for `O=[N+]([O-])c1ccc(-[n+]2c(-c3ccccc3)cc(-c3ccccc3)cc2-c2ccccc2)cc1`, under setting [1], the inhibition was 2.23% (inactive).

Consider `O=[N+]([O-])c1cccc(C2=NC(c3ccccc3)CO2)c1` (configuration not stated), for which, under setting [1], the inhibition was 0.23% (inactive). On the same count and under the same terms, the figure for `O=C1CCC(C(=O)N2CCN(c3ccc(F)cc3)CC2)CN1CC1CCCCC1` (configuration not stated) is 0.83% (inactive).

Consider `Cc1onc(-c2ccccc2)c1C(=O)NNC(=S)NC(=O)c1ccc(Br)cc1`, for which, under setting [1], the inhibition was 3.29% (inactive). Same read-out and setting: the figure for `Cc1onc(-c2ccccc2)c1C(=O)NC(=S)NNC(=O)c1ccc(O)cc1O` is 12.2% (inactive); for `BrC(=C\c1ccccc1)/C=N/n1cnnc1` it is 5.75% (inactive). The same measure, in the same setting: for `Nc1nnnn1/N=C/C(Br)=C/c1ccccc1` the value was 12.1% (inactive); for `Cc1ccc(-c2cc(C(F)F)n3ncc(C(=O)N4CCN(c5ccccn5)CC4)c3n2)cc1`, 8.27% (inactive); for `O=C(NCc1ccccc1)c1ncn[nH]1`, “inactive”. Still for that read-out and setting: the figure for `O=C(Nc1ccccc1Cl)C1CCCN(S(=O)(=O)c2ccc(-n3cnnn3)cc2)C1` (configuration not stated) is 0.96% (inactive). With `Cc1ncc(CN2CCCC(C(=O)Nc3ccc(-c4cccc(F)c4)cc3)C2)cn1` (configuration not stated), the inhibition under setting [1] was 5.3% (inactive). Take `Cn1cc(CN2CCC(C(=O)Nc3cccc(-c4cccc(F)c4)c3)CC2)cn1`: the inhibition under setting [1] is 5.64% (inactive).

Consider `Cc1ncc(CN2CCCC(C(=O)Nc3ccc(-c4ccco4)cc3)C2)n1C` (configuration not stated), for which the inhibition under setting [1] was 5.05% (inactive).

With `COc1cccc(-c2ccc(NC(=O)C3CCCN(Cc4cnc(C)s4)C3)cc2)c1` (configuration not stated), the inhibition under setting [1] was 2.02% (inactive). The same measure, in the same setting: the figure for `COc1cccc(-c2ccc(NC(=O)C3CCCN(Cc4cnn(C)c4C)C3)cc2)c1` (configuration not stated) is 23.7% (inactive); for `COc1cccc(-c2ccc(NC(=O)C3CCCN(Cc4cnn(C(C)C)c4)C3)cc2)c1` (configuration not stated) it is 21.3% (inactive).

Take `COC(=O)C(O)(c1ccc(N(C)C(=O)c2ccc(Cl)c(Cl)c2)cc1)C(F)(F)F` (configuration not stated): the inhibition under setting [1] is 0.88% (inactive). Same read-out and setting: the entry for `CCOC(=O)c1c(S(=O)(=O)N2c3ccccc3CC2C)c(C)n(C)c1C` (configuration not stated) is “inactive”; for `Cc1c(NC(=O)c2ccc(Br)s2)c(=O)n(-c2ccccc2)n1C` it is 0.26% (inactive); for `O=C(N[C@@H](Cc1ccccc1)C(=O)CCl)OCc1ccccc1` it is 8.46% (inactive). Still for that read-out and setting: the figure for `CC(=O)NC(CC(C)C)C(=O)NC(Cc1ccccc1)C(=O)CCl` (stereo not drawn) (Ac-Leu-Phe-CH2Cl; configuration not given here) is 6.56% (inactive); for `Cc1nc(-c2ccc(Cl)cc2)sc1C1(C)CC(c2cccc(F)c2)=NO1` (configuration not stated) it is 2.59% (inactive). Still for that read-out and setting: for `C[C@]12CCC(O)CC1CCC1C2CC[C@]2(C)C(c3cc(C(F)(F)F)n[nH]3)CCC12` (some centres not stated) the value was “inactive”. As to `CN(C)CCNC(=O)c1ccccc1-c1cc2ccccc2c(=O)o1`, under setting [1], the inhibition was 0.53% (inactive). With `COc1ccc(C(=O)Nc2cc3c(cc2OC)CCCC3)cc1Br`, under setting [1], the inhibition is 1.28% (inactive). On the same count and under the same terms, the figure for `COc1cc2c(cc1NC(=O)c1cccc(F)c1)CCCC2` is 0.61% (inactive). Same read-out and setting: the entry for `CCOc1ccc(NC(=O)CN(C)C(=O)CCc2nc3ccccc3c(=O)[nH]2)cc1OCC` is “inactive”; for `CC1(C)Cc2cccc(OCC(=O)Nc3cccnc3)c2O1` it is 7.7% (inactive). Take `CC1(C)Cc2cccc(OCC(=O)Nc3nccs3)c2O1`: under setting [1], the inhibition was 7.27% (inactive). The same measure, in the same setting: the figure for `CCCC(=O)C1C(=O)CC(CC(C)SCC)CC1=O` (configuration not stated) is 0.43% (inactive); for `O=C1/C(=C/c2cccnc2)Oc2cc(OS(=O)(=O)c3ccc(F)cc3)ccc21` it is 0.87% (inactive). Same read-out and setting: the figure for `CC(=O)c1c(C)[nH]c(C(=O)NC2CCSc3ccccc32)c1C` (configuration not stated) is 4.81% (inactive); for `CCc1c(C(=O)NC2CCCCC2)[nH]c(C)c1C(C)=O` it is “inactive”; for `COc1ccc(N2C(=O)CC(N3CCN(c4ccc(Cl)cc4)CC3)C2=O)cc1` (configuration not stated) it is 0.34% (inactive).

With `CCC(CC)c1nnc(NC(=O)Cc2c[nH]c3ccccc23)s1`, the inhibition under setting [1] is 3.52% (inactive).

As for `O=C(Cc1coc2ccc3ccccc3c12)Nc1nccs1`, the inhibition under setting [1] is 2.66% (inactive).

Regarding `Cc1cc2occ(CC(=O)Nc3nnc(C4CC4)s3)c2cc1C`, the inhibition under setting [1] is 0.7% (inactive). The same measure, in the same setting: the figure for `CCc1nnc(NC(=O)Cc2c[nH]c3ccccc23)s1` is 0.4% (inactive). On to `CC(=O)c1cccc(N=Cc2c(O)c3ccccc3oc2=O)c1`, for which the inhibition under setting [1] was 8.95% (inactive). On to `Cc1[nH]c2ccccc2c1C(C[N+](=O)[O-])c1ccco1` (configuration not stated), for which the inhibition under setting [1] is 1.43% (inactive). As to `COc1cc(S(=O)(=O)N2CCN(C)CC2)c(OC)cc1Cl`, the inhibition result under setting [1] was “inactive”. On to `COCCC(=O)NC12CC3CC(CC(C3)C1)C2`, for which the inhibition result under setting [1] is “inactive”. On to `O=C(CNCCO)NC12CC3CC(CC(C3)C1)C2`, for which the inhibition under setting [1] was 2.6% (inactive). Same read-out and setting: the figure for `Oc1ccc(N=Nc2n[nH]c(-c3ccc(Cl)cc3)n2)cc1` is 1.16% (inactive). On the same count and under the same terms, the entry for `Oc1ccc(Cl)cc1N=Nc1ccccc1` is “inactive”; for `COc1ccccc1-c1n[nH]c(=S)o1` it is 0.85% (inactive); for `COC(=O)Nc1ccc(S(=O)(=O)N2CCCc3ccccc32)cc1` it is “inactive”. As to `CC(=O)Nc1ccc(S(=O)(=O)N2CCCc3ccccc32)cc1`, the inhibition entry under setting [1] was “inactive”. The same measure, in the same setting: the figure for `O=C(O)c1ccc(Sc2ccccn2)c([N+](=O)[O-])c1` is 0.39% (inactive); for `N/C(CS(=O)(=O)c1ccccc1)=N\OC(=O)c1ccc(F)cc1` it is 1.85% (inactive); for `c1ccc(Oc2nc(NCc3ccco3)nc(NCc3ccco3)n2)cc1` it is 4.2% (inactive).

In the case of `Cc1ccc(NS(=O)(=O)c2cccc3cccnc23)c(Cl)c1`, under setting [1], the inhibition was 1.97% (inactive). On the same count and under the same terms, for `Cc1ccc(S(=O)(=O)Nc2cccc3cccnc23)cc1` the value was 5.25% (inactive).

On to `O=S1(=O)N=C2CCCCCN2C(c2ccc(Cl)cc2)N1` (configuration not stated), for which the inhibition under setting [1] is 0.81% (inactive). With `CCCCN1C(Nc2ccccc2)=NC[C@@H]1C`, under setting [1], the inhibition was 0.29% (inactive). Same read-out and setting: for `COc1ccc(C(C(=O)NC2CCCC2)N(C(=O)c2ccco2)c2ccc(OC)c(OC)c2)cc1` (configuration not stated) the value was 0.66% (inactive); for `CC(C)NC(=O)N(C)C[C@@H]1Oc2c(NS(=O)(=O)c3ccccc3)cccc2C(=O)N([C@@H](C)CO)C[C@@H]1C`, 0.31% (inactive).

For `O=c1nc(/C=C/c2ccc(O)c(O)c2)oc2ccccc12`, the inhibition under setting [1] was 1.28% (inactive). On to `COc1ccc(/C=C/c2nc3ccccc3c(=O)o2)cc1`, for which, under setting [1], the inhibition was 3.84% (inactive).

As to `O=C1NC(=O)c2cc(NC(=O)c3cccc4ccccc34)ccc21`, the inhibition under setting [1] was 2.09% (inactive). Still for that read-out and setting: for `C[C@]1(O)CCC2C3CC[C@@H]4CC(=O)CC[C@]4(C)C3CC[C@@]21C` (some centres not stated) the value was “inactive”; for `CC12CCC(=O)CC1CCC1C2CCC2(C)C1CCC2(O)C(=O)CO` (configuration not stated), 10.6% (inactive). Same read-out and setting: for `Cn1cc(CN2CCC(CO)CC2)c(-c2ccc(Oc3ccccc3)cc2)n1` the value was 0.54% (inactive). Turning to `Cn1cc(CN2CCC(O)CC2)c(-c2ccc(Oc3ccccc3)cc2)n1`, the inhibition under setting [1] is 1.33% (inactive). The same measure, in the same setting: for `COc1cccc(CN2CC(C(=O)NCCCn3ccnc3C)CCC2=O)c1` (configuration not stated) the value was 0.67% (inactive); for `CC(C)c1nnc(SCC(=O)N2CCc3ccccc32)n1N`, “inactive”. Take `C/C(=N\NC(=O)c1c(C)nc2ccccn12)c1cccc([N+](=O)[O-])c1`: under setting [1], the inhibition is 0.31% (inactive). Turning to `COc1ccc(/C=C/C(=O)c2c(C)nc3ccccn23)cc1`, under setting [1], the inhibition is 5.86% (inactive). The same measure, in the same setting: for `Cc1ccc(S(=O)(=O)NNC(=O)c2sc(NS(=O)(=O)c3ccccc3)nc2C)cc1` the value was 2.55% (inactive).

Take `CC(=O)c1cccc(NC(=O)CSc2nc3ccccc3c(=O)n2CCCN2CCOCC2)c1`: the inhibition under setting [1] was 8.56% (inactive).

For the molecule `COc1ccc(CNC(=O)C(C)Sc2nc3ccccc3c(=O)n2CCCN2CCOCC2)cc1` (configuration not stated), under setting [1], the inhibition is 0.34% (inactive). For `Cc1ccc2nnnc(-c3ccccc3)c2c1`, the inhibition under setting [1] is 0.17% (inactive). Same read-out and setting: the figure for `c1ccc(-c2nnnc3ccccc23)cc1` is 0.46% (inactive); for `COC(c1ccccc1)c1nc2ccccc2[nH]c1=O` (configuration not stated) it is 0.57% (inactive). For the molecule `O=C(CCCSc1nc2ccccc2[nH]1)Nc1ccccc1`, under setting [1], the inhibition entry is “inactive”. For the molecule `COc1cc(NC(=S)NC(=O)c2cc(C)cc(C)c2)ccc1NC(=O)c1cccs1`, the inhibition under setting [1] was 8.93% (inactive).

As to `COc1cc(NC(=S)NC(=O)c2c(OC)cccc2OC)ccc1NC(=O)c1cccs1`, under setting [1], the inhibition is 3.81% (inactive). Still for that read-out and setting: the entry for `Cc1ccc(Cl)cc1Nc1nc(N2CCOCC2)nc(N2CCOCC2)n1` is “inactive”.

Regarding `O=C(CC(=O)c1ccccc1O)c1cccc(F)c1`, under setting [1], the inhibition is 2.48% (inactive). As to `Cc1ccc(O)c(C(=O)CC(=O)c2ccc(C(C)(C)C)cc2)c1`, the inhibition under setting [1] is 2.3% (inactive). With `CC(C)(C)c1ccc(C(=O)CC(=O)c2cc(Cl)ccc2O)cc1`, under setting [1], the inhibition was 1.44% (inactive). Take `Cc1ccc(C(=O)CC(=O)c2cccc(F)c2)c(O)c1`: under setting [1], the inhibition was 1.73% (inactive).

`CCN(CC)C(=O)Cn1cc(S(=O)(=O)CC(=O)N2CCOCC2)c2ccccc21`: under setting [1], the inhibition is 1.34% (inactive). Consider `CCc1cccc(CC)c1-n1c(SCc2cc(=O)n3ccsc3n2)nnc1-c1cccnc1`, for which the inhibition result under setting [1] is “inactive”. For the molecule `CN(C(=O)COC(=O)/C=C/c1ccc(S(=O)(=O)N2CCc3ccccc32)cc1)C1CCS(=O)(=O)C1` (configuration not stated), the inhibition under setting [1] was 0.84% (inactive).
